# Most compounds without a hit are left out; they make up all but 1.1% or so of the library.
# MOR-DOR inv ag: inverse agonists of MOR-DOR heterodimerization, primary screen, cell-based, luminescence; inhibition, % at 9.3 µM; cell-based MOR-DOR heterodimer luminescence, inverse agonism; 340,000 compounds, 0.21% hits; in the data active means inhibition above about 22%, passing the limit was not always enough;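 further: 0% = cells with DMSO and 100% = wells without cells with DMSO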
# Target sequence (P35372 whole entry, looked up): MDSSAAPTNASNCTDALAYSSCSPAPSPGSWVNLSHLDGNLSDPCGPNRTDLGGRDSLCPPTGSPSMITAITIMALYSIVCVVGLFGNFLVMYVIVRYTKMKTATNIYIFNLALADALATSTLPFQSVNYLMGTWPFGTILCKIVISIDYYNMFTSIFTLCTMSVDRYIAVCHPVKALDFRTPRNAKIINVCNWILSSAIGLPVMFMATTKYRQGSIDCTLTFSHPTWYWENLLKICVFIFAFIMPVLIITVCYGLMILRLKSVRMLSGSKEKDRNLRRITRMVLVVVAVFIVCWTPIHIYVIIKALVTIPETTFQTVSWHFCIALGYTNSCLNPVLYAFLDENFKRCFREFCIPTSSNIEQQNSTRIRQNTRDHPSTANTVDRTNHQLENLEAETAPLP
# Target sequence (P41143 whole entry, looked up): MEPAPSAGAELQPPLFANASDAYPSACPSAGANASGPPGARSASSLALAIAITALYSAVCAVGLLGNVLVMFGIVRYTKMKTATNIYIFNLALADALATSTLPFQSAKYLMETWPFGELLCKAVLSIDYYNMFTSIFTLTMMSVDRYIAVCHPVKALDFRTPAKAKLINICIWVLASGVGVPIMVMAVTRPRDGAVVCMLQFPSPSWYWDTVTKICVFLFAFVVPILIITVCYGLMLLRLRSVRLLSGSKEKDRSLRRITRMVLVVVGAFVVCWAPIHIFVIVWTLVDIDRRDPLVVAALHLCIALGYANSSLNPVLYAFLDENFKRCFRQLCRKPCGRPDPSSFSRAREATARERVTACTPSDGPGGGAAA
# HTR5A ag: HTR5A agonists in luminescence cell assay, primary screen, counter-screen for OPRM1-OPRD1 heterodimer agonist project, full-deck HTS. 5-hydroxytryptamine receptor 5A (Homo sapiens), P47898. cell-based. activation, % at 9.3 µM. 340,000 compounds, 0.61% hits. AID 504692, 2011; in the data active means activation mostly above about 9.5%, no sharp cut-off; inactive means mostly below about 7.6%;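 further: 0% = cells with vehicle only and 100% = reference agonist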
# MOR-DOR ag: agonists of OPRM1-OPRD1 heterodimerization, primary screen, cell-based, luminescence. Mu-type opioid receptor (Homo sapiens) + Delta-type opioid receptor (Homo sapiens), …. 340,000 compounds, 0.3% hits. activation, % at 9.3 µM. cells; in the data active means activation above about 18%;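 further: 0% = vehicle-treated cells and 100% = reference agonist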
# HTR5A inv ctr: HTR5A inverse agonists in luminescence cell assay, primary screen, counter-screen for OPRM1-OPRD1 heterodimer inverse agonist project, full-deck HTS | 340,000 compounds, 0.083% hits | HTR5A cell line, inverse agonism | AID 504634, 2011 | inhibition, % at 9.3 µM; in the data active means inhibition mostly above about 23%, no sharp cut-off; inactive means mostly below about 18%;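 further: 0% = cells with DMSO and 100% = no-cell wells with DMSO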
# OPRM1-D1 inv cf: inverse agonists of MOR-DOR heterodimerization, confirmation, cell-based, luminescence; 580 compounds, 20% hits; inhibition, % at 9.3 µM; cells expressing OPRM1/OPRD1 heterodimer; AID 504900, 2011; shares compounds with MOR-DOR inv ag; in the data active means inhibition above about 32%;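 further: 0% = cells with DMSO and 100% = wells lacking cells with DMSO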
# HTR5A inv ctr2: HTR5A inverse agonists, counter-screen for OPRM1-OPRD1 inverse agonist project, cell-based, luminescence | 580 tested, under 10 active | inhibition, % at 9.3 µM | HTR5A-expressing cells, inverse agonism | shares compounds with MOR-DOR inv ag | AID 504914, 2011; call rule not given here;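 further: 0% = cells with DMSO and 100% = no-cell wells with DMSO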
# Starred values were filed as active, the others as inactive; i = inactive; · = no result shown.
SMILES,MOR-DOR inv ag,HTR5A ag,MOR-DOR ag,HTR5A inv ctr,OPRM1-D1 inv cf,HTR5A inv ctr2
Cn1nc(C(=O)Nc2ccccc2N2CCCC2)c2ccccc2c1=O,-9,1,2,-4,·,·
CCCn1nc([N+](=O)[O-])c(C(C#N)c2nc3ccccc3o2)c(Cl)c1=O (stereo unspecified),11,-1,-2,6,·,·
CC1(C)CN(c2ccccc2)N(C(=O)c2ccc(F)cc2)C1=O,46*,3,-9,-9,-10,-136
ON1C(c2ccccc2C(F)(F)F)N(O)[C@H]2CCCC[C@H]21 (stereo partly specified),41*,0,-7,0,13,-6
COCCC(=O)Nc1ccc2c(c1)CN(C(=O)CCSC)CC2,19,5,-4,-1,·,·
COc1cc(OC)cc(C(=O)NNC(=S)Nc2ccc(S(N)(=O)=O)cc2)c1,34*,4,-7,-16,-2,-7
CCOc1ccc2c(c1)/C(=N/N1C(=O)c3ccccc3C1=O)C(=O)N2,42*,-7,-7,19,-7,7
CC(=O)c1cccc(NC(=O)CN(C)Cc2ccc(OC(F)F)cc2)c1,8,1,-1,12,·,·
Cc1cc(NC(=O)CSc2nc3c([nH]c4ccccc43)c(=O)n2-c2ccccc2F)no1,34*,-3,-6,15,12,15
CC(=O)NC(=S)Nc1ccccc1C(=O)Nc1ccccc1,27*,-2,-5,-24,7,-2
CCC1Nc2ncnc(N3CCN(c4ccccc4)CC3)c2N(Cc2ccc(C)cc2)C1=O (stereo unspecified),50*,-16,-11,36,36*,56*
Cc1ccccc1CN1C(=O)C(O)(CC(=O)c2ccncc2)c2ccccc21 (stereo unspecified),45*,-1,-8,3,-84,-32
O=C(CC1(O)C(=O)Nc2ccccc21)c1ccccc1O (stereo unspecified),50*,-5,-9,-1,24,7
COc1ccc(CC(=O)Oc2ccc(F)c(F)c2)cc1S(=O)(=O)N1CCOCC1,4,-8,-1,9,·,·
Cc1ccc2cc(C=O)c(N3CCOCC3)nc2c1C,36*,-3,-8,10,-74,-2
CN1C(=O)C(O)(CC(=O)c2ccccn2)c2cc(Br)ccc21 (stereo unspecified),74*,3,-13,17,i,-11
O=C(COC(=O)C1CCN(S(=O)(=O)c2cccs2)CC1)c1cc2ccccc2o1,58*,-6,-10,10,-254,-19
C/C(=N/NS(=O)(=O)c1cccc([N+](=O)[O-])c1)c1c[nH]c2ccccc12,-3,9,0,-32,·,·
Cc1ccc2nc(N3CCN(c4cccc(C)c4C)CC3)c3nnnn3c2c1,11,5,-2,-14,·,·
Cc1cc(C(=O)N2CCN(c3ccc(F)cc3)CC2)on1,5,1,-1,-5,·,·
COc1cc(OC)cc(C(=O)NC(=S)Nc2nnn(C)n2)c1,41*,-1,-8,1,25,7
Cc1occc1C(=O)N(Cc1nc(-c2ccccc2)no1)C(C)C,8,-2,-2,6,·,·
COc1ccc(C2NN=C(c3c[nH]c4ccccc34)C2O)cc1 (stereo unspecified),-22,4,4,-16,·,·
Cc1ccc(C(=O)Nc2ccccc2[N+](=O)[O-])cc1S(=O)(=O)N1CCOCC1,39*,2,-6,-3,-430,5
O=c1c2cc(Br)ccc2[nH]c(=S)n1Cc1ccccn1,64*,-1,-11,2,-93,-20
SMILES,MOR-DOR inv ag,HTR5A ag,MOR-DOR ag,HTR5A inv ctr,OPRM1-D1 inv cf,HTR5A inv ctr2
O=C1C(=O)N(CCS(=O)(=O)c2ccccc2)c2ccc(F)cc21,53*,-1,-10,10,-34,-2
Cn1cnc([N+](=O)[O-])c1S(=O)(=O)Oc1ccccc1,40*,-5,-8,21,9,14
Cc1cc(C(=O)CSc2nc(N)cc(=O)[nH]2)c(C)n1CC1CCCO1 (stereo unspecified),11,-1,-2,6,·,·
COC(=O)c1c(NC(=O)CSc2n[nH]c(N)n2)sc(C)c1C,8,-1,-1,0,·,·
CCCC(NC(=O)CCc1c(C)c2cc3c(-c4ccccc4)coc3cc2oc1=O)C(=O)O (stereo unspecified),11,0,-2,0,·,·
Cc1cc(C)nc(NNS(=O)(=O)c2ccc(F)c(Cl)c2)n1,44*,-5,-8,12,62*,-5
COc1ccc(C2=NN(S(=O)(=O)c3ccccc3)C(c3ccccc3)C2)cc1 (stereo unspecified),11,2,-2,-4,·,·
Cc1cc(C(=O)NCC(c2ccco2)N(C)C)no1 (stereo unspecified),7,-3,-1,15,·,·
CC(C)(C)c1cc(C(=O)NCC(=O)OCC(=O)c2cccc([N+](=O)[O-])c2)cc(C(C)(C)C)c1,46*,-3,-9,11,37*,52*
CC(=O)n1cc(CO)c2ccccc21,6,2,-1,4,·,·
N#C/C(=C\c1ccncc1)c1nc2ccccc2c(=O)[nH]1,33*,-2,-6,7,-14,17
COc1ccc(CC(=O)OCC(=O)c2ccc(S(=O)(=O)N3CCCCC3)cc2)cc1,50*,-11,-13,29,13,8
CC(=O)Nc1cccc(C(=O)OCC(=O)c2ccc(S(=O)(=O)N3CCCCC3)cc2)c1,47*,-7,-9,18,49*,15
N#Cc1cccnc1Nc1ccc(Cl)cc1,9,8,-2,-22,·,·
CC1C(=O)N2CCCc3cc(NC(=O)C(=O)NCCc4ccc(F)cc4)cc1c32 (stereo unspecified),10,-4,-2,10,·,·
COC(=O)c1ccc(NC2(C#N)C(=O)Nc3ccccc32)cc1 (stereo unspecified),83*,-4,-14,12,64*,16
Nc1nc(-c2ccccn2)nc(N)c1Cc1ccc(Cl)cc1Cl,36*,-2,-7,6,-12,-21
Cc1cc(/C=C2\SC(=S)N(C)C2=O)c(C)n1-c1ccccc1O,-72,1,14,-2,·,·
Cc1cccc(C)c1NC(=O)C(NC=O)c1ccc(Cl)cc1 (stereo unspecified),33*,5,-7,-14,3,2
